Screens: PubChem, several laboratories
CYP2C9 activ: CYP2C9 (human) activation; P11712; recombinant CYP2C9, luciferin-H conversion, luminescence; active compounds read high; factor 1 = untreated enzyme, 0 = blocked; activation factor at 5 µM; hit rate 1.4% among 96,000;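 active = activation factor of 2 or more for CYP2C9 at a 5 µM dose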;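 also: 0 = sulfaphenazole-blocked wells and 1 = vehicle-only wells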
Target sequence (P11712 whole entry, looked up): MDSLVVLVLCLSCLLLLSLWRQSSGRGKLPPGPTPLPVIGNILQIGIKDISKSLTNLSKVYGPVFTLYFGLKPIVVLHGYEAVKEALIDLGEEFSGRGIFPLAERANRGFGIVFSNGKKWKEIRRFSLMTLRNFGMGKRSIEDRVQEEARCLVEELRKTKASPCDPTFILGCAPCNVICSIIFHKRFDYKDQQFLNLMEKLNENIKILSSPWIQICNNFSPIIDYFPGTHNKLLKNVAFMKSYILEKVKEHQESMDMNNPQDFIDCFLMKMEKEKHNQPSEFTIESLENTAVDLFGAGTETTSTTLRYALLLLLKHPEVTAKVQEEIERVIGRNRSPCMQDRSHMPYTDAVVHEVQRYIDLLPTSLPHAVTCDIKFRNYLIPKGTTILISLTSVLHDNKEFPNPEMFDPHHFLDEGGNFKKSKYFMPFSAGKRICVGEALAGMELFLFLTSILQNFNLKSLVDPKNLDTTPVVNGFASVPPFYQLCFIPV
CYP2C19 inhib: blocks human cytochrome P450 2C19; AID 778; hit rate 21% among 96,000; inhibition, % at 5 µM; CYP2C19 Supersomes, luciferin-H EGE luminescence, 30 min; P33261;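 active = CYP2C19 inhibition above a set limit at 5 µM in the primary screen, cut at about 50% in these data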;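 also: plate controls were negative control wells for no effect and 2.5 mM tranylcypromine positive control for full effect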
Measles CPE: protection of cells from measles virus | Measles virus-infected cells, CPE protection, absorbance | protection (pct of control), % at 4 µM | hit rate 1.5% among 140,000; in the data active = protection mostly above about 24%, no sharp cut-off; inactive = mostly below about 26%
CYP2C9 inh: inhibitors of human CYP2C9; inhibition, % at 5 µM; hit rate 20% among 96,000; CYP2C9 Supersomes, luciferin-H conversion, luminescence;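 active = blocking of liver enzyme CYP2C9 beyond about 50% at 5 µM, limit read from the data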
CYP2C19 activ: increases human CYP2C19 enzyme activity; recombinant CYP2C19, luciferin-H EGE luminescence; active compounds read high; 0 = fully inhibited enzyme, 1 = untreated enzyme; 96,000 tested, under 10 active; activation factor at 5 µM;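 active = activation factor of at least 2 at 5 µM in the primary screen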;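 also: 0 = wells with 2.5 mM tranylcypromine and 1 = vehicle-only wells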
The depositor's hits bear a star; · = not tested or not shown. Sampled rows, rich in hits. Any-hit rate of the full collection: about 22%.

SMILES	CYP2C9 activ	CYP2C19 inhib	Measles CPE	CYP2C9 inh	CYP2C19 activ
CCSc1nnc(NC(=O)c2cccc3ccccc23)s1	0.9	3	11	15	1
COc1ccccc1NC(=O)CCc1nc(-c2cccs2)no1	0.8	85*	21	24	0.2
COc1c(C(C)C)cc(NC(C)=O)cc1C(C)C	0.7	89*	11	25	0.1
Cc1cc2c(c(=O)n1Cc1ccco1)C(c1cccnc1)C(C#N)=C(N)O2 (centres undefined)	0.3	14	29	66*	0.9
CCOc1ccc2ncc(S(=O)(=O)c3ccccc3)c(N3CCN(c4ccc(OC)cc4)CC3)c2c1	·	·	12	·	·
CC1CCCC(NC(=O)CN(C)S(=O)(=O)c2cccc3cccnc23)C1C (centres undefined)	2.1*	59*	18	-114	0.4
CN1c2ccccc2C(C)(C)C12C=Nc1c(ccc3ccccc13)O2 (centres undefined)	0.7	7	7	33	0.9
O=C(NCc1ccc(F)cc1)C1CC(=O)N(CCc2ccccc2)C1 (centres undefined)	0.9	15	3	7	0.8
O=C(N/N=C/c1ccc(Sc2nc3ccccc3s2)c([N+](=O)[O-])c1)c1ccccn1	1	-2	4	2	1
O=C(Nc1ccc(NC(=O)C2CCCCC2)nc1)c1ccco1	0.7	61*	6	32	0.4
COc1cccc([C@@H]2Oc3ccc(OC)cc3C(=O)[C@H]2OC(=O)NCc2ccc3c(c2)OCO3)c1	·	·	8	·	·
CCCCCCC(=O)N(O)C1CC(=O)N(c2ccc(Br)cc2)C1=O (centres undefined)	0.7	52*	5	32	0.5
CC(C)(C)c1ccc(S(=O)(=O)NC(Cc2ccccc2)C(=O)O)cc1 (centres undefined)	0.7	2	1	32	1
CCc1ccc(OCC(=O)N/N=C\c2ccco2)c([N+](=O)[O-])c1	·	·	3	·	·
Cc1cccc(C)c1C(=NCCCN(C)C)c1ccccc1	·	·	10	·	·
O=C(O)C1C2CCC(C2)C1C(=O)NCCCn1ccnc1 (centres undefined)	0.5	79*	22	52*	0.2
Cn1nnnc1SCCNCc1ccc(Cl)cc1	1.1	84*	17	-14	0.2
COc1ccc(N2C(=O)C3C4C=CC(C5CC45)C3C2=O)c([N+](=O)[O-])c1 (centres undefined)	2*	38	5	-102	0.6
Clc1ccc(CSc2nnc(-c3ccc4c(c3)OCO4)o2)cc1	0.5	21	5	50*	0.8
CC(C)(C)C(=O)CSc1nc2ncc(Br)cc2[nH]1	0.5	91*	20	46	0.1
[S-]C(=Nc1ccc(Cl)cc1)N[n+]1ccccc1	·	·	12	·	·
Cn1c(=O)c(C(=O)c2ccccc2)nc2ccccc21	1.4	43	21	-41	0.6
COc1ccc(C(=O)Nn2c(SCC(=O)NC3CCCC3)nc3ccccc3c2=O)cc1	0.8	-2	20	18	1
CC(=O)c1cccc(NC(=O)N2CCC(c3nnc(SCC(N)=O)n3C)CC2)c1	1	5	1	-4	1
COc1ccc(-n2cc(-c3ccc(C)cc3)[n+]3c2SCC3)cc1	·	·	6	·	·
SMILES	CYP2C9 activ	CYP2C19 inhib	Measles CPE	CYP2C9 inh	CYP2C19 activ
O=C(CSc1nc(C2CCCCC2)n(-c2ccccc2)n1)NCCN1C(=O)CSC1=O	0	95*	4	98*	0
CC1(C)CC(=O)C2=C(C1)NC(=O)CC2c1cccc(F)c1 (centres undefined)	0.9	-4	43*	10	1
Cc1ccc(C)c(Oc2coc3cc(OCC(=O)Nc4ccccc4C(C)C)ccc3c2=O)c1	·	·	5	·	·
CCOP(=O)(c1ccccc1)C1(O)CCCCC1 (centres undefined)	1.1	-11	3	-14	1.1
Cc1ccc(SC(C)C(=O)Nc2cccnc2)cc1 (centres undefined)	0.9	39	11	8	0.6
COc1ccccc1-c1nnc(SC/C(O)=C(\C#N)c2nc3ccccc3[nH]2)n1C1CCCCC1	·	·	5	·	·
COc1ccc(NC(=O)CCC(=O)OC(C(=O)c2ccccc2)c2ccccc2)cc1 (centres undefined)	1	25	13	0	0.8
COc1cc2nc(SCc3ccc(F)cc3)n(Cc3cccs3)c(=N)c2cc1OC	0.4	2	29	55*	1
Cc1ccc(C2NC(=O)NC3=C2CCc2ccccc23)cc1 (centres undefined)	0.7	95*	4	33	0.1
CCCSc1nc(N)cc(=O)[nH]1	1	6	5	-3	0.9
CC(C)C(=O)Nc1ccc(C(=O)NNC(=O)c2ccco2)cc1	1.1	0	2	-7	1
Nc1ccc(Oc2ccc([N+](=O)[O-])cc2[N+](=O)[O-])cc1	1	26	7	1	0.7
COc1ccc(NCC(=O)Nc2ccccc2C#N)cc1Cl	0.4	95*	9	59*	0.1
COC(=O)C1=C(N)OC2=C(C(=O)CC(C)(C)C2)C1c1cccs1 (centres undefined)	0.2	73*	5	81*	0.3
O=C(c1ccco1)N1CCN(S(=O)(=O)c2ccc(S(=O)(=O)NC3CCCCC3)cc2)CC1	0.6	11	31	45	0.9
N/C(=N\OC(=O)CCC1CCCC1)c1cccnc1	·	·	21	·	·
O=C(O)C1CCCCC1C(=O)NCCc1c[nH]c2ccccc12 (centres undefined)	0.7	75*	9	33	0.2
Cc1ccc(C)c(NC(=S)NNC(=O)c2csc3c2CCC(C)C3)c1 (centres undefined)	0.5	86*	1	53*	0.1
CC(C)NC(=O)C1(O)c2ccccc2NC(=O)N1c1ccc(Cl)c(Cl)c1 (centres undefined)	0.5	26	15	46	0.7
O=C(c1ccncc1)c1nccn1-c1ccccn1	0.2	75*	9	81*	0.2
O=C(c1ccc(N2CCCC2=O)cc1)N1CCCCCC1	1	58*	21	1	0.4
Cn1c(CNc2cccc(Cl)c2)nnc1SCC(=O)OC1CCCCC1	0.2	79*	9	81*	0.2
CCn1c(SCC(=O)Nc2nc(C)cs2)nnc1C(NC(=O)c1ccccc1Cl)C(C)C (centres undefined)	0.9	52*	3	11	0.5
CCCCCC(=O)N1CC2(C)CN(C(=O)CCCCC)CC(C)(C1)C2=O	1	4	16	-3	1
CCN(CC)C(=O)CSCC(=O)Nc1ccccc1	1	57*	5	-3	0.4
COc1cc(-c2cc(C(=O)Nc3ccc(S(=O)(=O)NCc4ccco4)cc3)c3ccccc3n2)cc(OC)c1OC	·	·	33	·	·
O=C(Nc1ccc2c(c1)oc1ccccc12)C1CC1	1	6	4	0	0.9
Cc1ccc(NC(=O)c2cc([N+](=O)[O-])ccc2NCc2cccnc2)cc1	0.1	83*	2	91*	0.2
